KDM5B inhibitor: KDM5B demethylase inhibition. Q9UGL1. KDM5B demethylase, FDH-coupled NADH fluorescence (FDH is formaldehyde dehydrogenase). Potency, µM (doses to about 57.7 µM), hits mostly inhibitors. 220,000 tested, 2.6% active. AID 1347165; further: potency means the concentration at half of the fitted maximal effect; 0% is about no effect; nearly all actives have a fitted effect of over 70% in size
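qHTS format, multiple compound concentrations. Buffer 50 mM HEPES pH 7.5/0.01% Tween-20; 200 nM KDM5BΔAP final; 10 min compound preincubation; substrate-mix levels 12.5 µM peptide, 25 µM α-KG, 0.25 mM NAD⁺; 30 min RT; ΔRFU.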
SNCA viab count: reduces viability of HEK-293 SNCA reporter cells | HEK-293-SNCA-luc viability, GF-AFC fluorescence, 24 h | Potency, µM (series often up to 57.1 µM), inactives show at the top dose activity change, negative = cytotoxicity, most hits filed as cytotoxic | 150,000 tested, 0.12% active | AID 1671193;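 further: potency means the concentration at half of the fitted maximal effect; 0% = DMSO-treated cells and -100% = medium-only wells without cells; nearly all actives have a fitted effect of over 30% in size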
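HEK-293-SNCA-luc cells (1500/well) plated 24 h, then exposed 24 h to a dilution series; GF-AFC added 30 min at 37C, fluorescence 405/540 nm; normalised to medium-only and DMSO wells, Hill fit.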
SNCA expr inhib: reduces expression of the alpha-synuclein gene. HEK-293 SNCA-luciferase knock-in, luminescence, 24 h. Potency, µM (top dose mostly 57.2 µM), for the others: at the highest dose activity change, negative = inhibition, usual class: inhibitors. 140,000 tested, 0.17% active;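 further: potency means the concentration at half of the fitted maximal effect; plate controls were DMSO cells for no effect and cell-free wells for full effect; nearly all actives have a fitted effect of over 45% in size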
IP6K1 inhibitor: IP6K1 kinase inhibition | Q92551 | IP6K1 kinase, ADP-Glo luminescence, 2 h; active compounds read low | activity change, % (series mostly up to about 58 µM) | 140,000 tested, 0.81% active | AID 1645851; in the data active means activity change below about -25%; further: on the % scale 0 is the no-effect control and ±100 the full control effect
Target sequence (Q92551 whole entry, looked up): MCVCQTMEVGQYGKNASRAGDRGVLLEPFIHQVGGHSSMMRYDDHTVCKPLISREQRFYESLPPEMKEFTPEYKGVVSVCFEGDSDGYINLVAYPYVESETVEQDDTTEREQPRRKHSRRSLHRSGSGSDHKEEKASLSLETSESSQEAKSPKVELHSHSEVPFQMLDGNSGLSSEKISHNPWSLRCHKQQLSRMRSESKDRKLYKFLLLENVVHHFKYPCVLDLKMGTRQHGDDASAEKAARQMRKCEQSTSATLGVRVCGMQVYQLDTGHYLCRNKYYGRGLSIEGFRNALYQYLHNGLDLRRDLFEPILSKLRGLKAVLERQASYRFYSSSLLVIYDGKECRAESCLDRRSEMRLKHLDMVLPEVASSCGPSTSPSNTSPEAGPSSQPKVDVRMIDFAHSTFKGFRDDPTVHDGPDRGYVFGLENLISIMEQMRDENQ
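ADP-Glo luminescence measures ADP made by human IP6K1 during a 2 h RT reaction with ATP/IP6 (mix at 1.3 mM/130 uM); top library doses 57.5 and 19.1 uM final.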
Starred values were filed as active, the others as inactive; i = inactive; ? = inconclusive; nt = no result shown; [ ] = remark or other dose. Most compounds without a hit are left out; they make up all but 3% or so of the library. Unless noted, the call rests on the fitted dose curve; in most records, active means well fitted curve in the direction sought with a large enough effect; inconclusive means small, poorly fitted or top-dose-only effect, or another doubt; inactive means no such curve, though single readings can be large; an effect the other way counts as inactive or inconclusive.

SMILES | KDM5B inhibitor | SNCA viab count | SNCA expr inhib | IP6K1 inhibitor
CS(=O)(=O)c1ccc(CN2CCC[C@H]2c2nc(-c3ccnc(N4CCOCC4)c3)no2)cc1 | 25µM* | -9% | 25% | 6
CCN(CC)S(=O)(=O)c1cc(NC(=O)c2[nH]c(C)c(C(=O)OC)c2C)ccc1C | i | nt | nt | nt
Cc1ccc(Cn2c(NCCc3ccc(F)cc3)nc3c2c(=O)n(C)c(=O)n3C)cc1 | i | nt | nt | nt
N#C/C(=C/c1cc(Br)ccc1OCc1ccccc1C#N)c1ccc(F)cc1 | i | nt | nt | nt
Cc1cc(=O)oc2cc(OCC(=O)NC3CCCc4c3[nH]c3ccccc43)ccc12 (stereo not drawn) | 16µM* | ? | ? | 4
CC(=O)N1CCC(N2CC[C@H](c3nc4ccccc4s3)C2)CC1 | 32µM* | -8%[87.6 µM] | 41%[87.6 µM] | 26
Cc1nn2c(c1-c1ccccc1C(N)=O)N(CCCc1ccccc1)CCC2 | 32µM* | ? | 1.4µM* | 12
c1ccc(-c2ccc(N3CC4(CCNCC4)C3)cc2)cc1 | nt | 32µM* | ? | nt
Cc1cn2nc(C(=O)N3CCCCC3)cc2c(N(C)Cc2ccccc2)n1 | 32µM* | -11% | -9% | -1
CC(C)NC(=O)N1CCN(C(=O)NC2CCCCC2)[C@@H](C(=O)N[C@H](Cc2c[nH]c3ccccc23)C(N)=O)C1 | i | -10% | -15% | 1
O=C(c1cnccn1)N1CCC([C@@H]2CNC[C@H]2CO)CC1 | 14µM* | -6%[12.5 µM] | ? | -2
COCCNc1ccc(-c2noc([C@@H]3CCCN3Cc3cc(OC)c(OC)c(OC)c3)n2)cn1 | ? | -18% | 22% | 14
CC(C)S(=O)(=O)c1oc(-c2cccs2)nc1S(=O)(=O)c1ccc(F)cc1 | i | ? | 14µM* | -3
Cc1ccc(CCNC(=O)c2cc3n(n2)CC(c2ccc4c(c2)OCO4)OC3)cc1 (stereo not drawn) | 25µM* | 4% | -14% | 21
Cc1ccc(CN2CCCCCCNC(=O)[C@@H]3C[C@@H](C(=O)N4CCN(c5ccccn5)CC4)C[C@@H]32)o1 | 20µM* | -11% | 4% | -5
Cc1ccc2c(C(=O)N3CCN(C(C)C)CC3)cc(NC(=O)C(C)C)cc2n1 | 25µM* | 3% | 12% | 3
COc1cccc(-c2ccc(CN3CCCC(NC(=O)c4ccc(F)cc4)C3)cc2)c1 (stereo not drawn) | nt | ? | 21% | -4
CC(C)NC(=O)N1CCNc2cnc(Nc3cccc(F)c3)nc2C1 | 32µM* | -3%[87.6 µM] | 17%[87.6 µM] | 8
COc1ccc(CNCC(=O)O)cc1 | i | nt | nt | nt
COCCNC(=O)c1ccc2c(c1)N(C)C(CC(=O)N1CCCCC1)CO2 (stereo not drawn) | ? | 8% | -3% | 3
Cc1cc(NC(=O)COc2ccc3ccc(=O)oc3c2)no1 | i | nt | nt | nt
c1ccc2cc(-c3noc([C@@H]4Cc5nc[nH]c5CN4CC4CCCCC4)n3)ccc2c1 | 28µM* | -12%[87.6 µM] | 40%[87.6 µM] | 11
COCCN1CCC(CNc2nccc(-c3ccccn3)n2)C1 (stereo not drawn) | 28µM* | 10% | 12% | 47
COc1cccc(NC(=O)N2CCCC3(C2)Nc2cccnc2NC3=NC2CCCC2)c1 (stereo not drawn) | ? | -26% | -15% | 0
Cc1nc2cnccn2c1C(=O)NCc1ccc(F)cc1F | nt | nt | nt | 5
SMILES | KDM5B inhibitor | SNCA viab count | SNCA expr inhib | IP6K1 inhibitor
COc1ccc(C(=O)NCC(=O)NNC(=O)CSc2ccc(C)cc2)cc1 | i | nt | nt | nt
CCOc1cccc(C(C)NC(=O)N(C)Cc2ccc(C#N)cc2)c1 (stereo not drawn) | i | nt | nt | nt
CN(c1cc(=O)c2ccnc(-c3ccc([S+](C)(=O)[O-])cc3)c2o1)C1CCOCC1 | 35µM* | 6%[87.6 µM] | -7%[87.6 µM] | -5
COc1ccc(-c2nc(-c3c(C)noc3C)cc3c2cc(C)n3C)cn1 | 35µM* | 1%[87.6 µM] | 21%[87.6 µM] | -21
COc1cc(F)ccc1-c1cc2c(ccn2C)c(C(=O)NCc2cccnc2)n1 | 40µM* | -18%[87.6 µM] | 10%[87.6 µM] | -1
COc1ccc(-c2cnc(Nc3ccccc3)c3c2CCO3)cn1 | 40µM* | -10%[87.6 µM] | 96%[87.6 µM] | -14
CC(CNC(=O)c1n[nH]c(=O)c2ccccc12)(c1ccccc1)c1ccccc1 | i | nt | nt | nt
O=C(NCCCO)c1ccc(-c2ncc3cnc(-c4cccc(F)c4)cn23)cc1 | ? | -5%[87.6 µM] | 14%[87.6 µM] | -14

Source: PubChem BioAssay
